High-throughput results deposited in PubChem by Broad Institute.
Tgondii IFNg – blocks Toxoplasma gondii growth in the presence of IFN-gamma | Toxoplasma gondii growth in IFN-gamma-treated host cells; active compounds read low | activity change, negative = inhibition, % (no concentration beside the values) | 69,000 compounds, 3.8% hits | AID 1259416; in the data active = activity change below about -70%, passing the limit was not always enough;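 note: host cells are HeLa cells infected with Toxoplasma gondii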
Each line names hits and unclear results; the compound was inactive in the other large screens; ! = a repeat was not active. The full list was thinned out, with hits kept by preference.

COc1ccccc1NC(=O)Cn1c(=O)cc(-c2nc(C3CC3)no2)c2ccccc21	none
CCCCCCCCCCCCCCCCCCc1ccc(C(=O)/C=C/C(=O)O)cc1	none
O=C(C1CCCO1)N1CCC2(CC1)Nc1cccnc1NC2=NC1CCCC1 (configuration not stated)	none
CCCCOc1ccc(-c2cc3c(=O)n(Cc4nc(-c5ccccc5)oc4C)ccn3n2)cc1	none
CCN(CC)C(=O)c1cc(C)nc2c1c(=O)n(Cc1nc(-c3ccccc3Cl)oc1C)c(=O)n2C	none
Cc1ccc2c(c1)c1cccc3c1n2CCN3CCC#N	Tgondii IFNg -103
CCCOCCN1CCN(c2ncc(C)c(N(C)C)n2)CC1	none
C[C@@H]1CCCCO[C@@H](CN(C)S(=O)(=O)c2ccc(Cl)cc2)[C@@H](C)CN([C@@H](C)CO)C(=O)c2cc(NC(=O)Nc3ccc(C(F)(F)F)cc3)ccc2O1	none
COc1ccc(-c2nnc(-c3nc(NCCc4ccc(C)cc4)c4ccccc4n3)o2)cc1	none
Cc1cccc(-n2ncc3c(NCCCn4ccnc4)ncnc32)c1	none
Cc1ccc(C(=O)CSc2ncnc3c(-c4ccc(Cl)cc4)nsc23)cc1	Tgondii IFNg -85.3
Cc1ccc(-c2nc(Cn3nnc(C(=O)NCc4ccco4)c3C)c(C)o2)cc1	none
CN1C(=O)c2cc(NC(=O)c3cccc(C(F)(F)F)c3)ccc2OC[C@@H]2O[C@H](CC(=O)NCCN3CCCC3)CC[C@@H]21	none
O=C(Nc1cc(C(F)(F)F)ccc1N1CCCCC1)c1ccncc1	none
COc1ccc(-c2nnc(-c3nc(Nc4ccccc4OC)c4ccccc4n3)o2)cc1	none
COc1ccc(CC(=O)NCCNc2nc(-c3ccncc3)cc3ncccc23)cc1	none
Cc1cccc(-n2ncc3c(NCCc4ccccc4)ncnc32)c1	none
O=C(COC(=O)c1cc2ccccc2oc1=O)c1ccc(Cl)cc1Cl	none
Cn1c(CNC(=O)C2CCC2)nc2c1CN(S(=O)(=O)c1ccc(F)cc1)CC2	none
COc1cc(C(=O)N2CCC3(CC2)Nc2ccc(C)c(C)c2-n2cccc23)cc(OC)c1OC	none
Cc1cc(C)n(C2CN(S(=O)(=O)NCc3ccccc3)C2)n1	none
COc1ccc(NC(=O)c2nc(Nc3ccccc3)c3ccccc3n2)cc1	none
CC1(CCC#N)N=C(SCCC#N)N(c2ccccc2)C1=O (configuration not stated)	Tgondii IFNg -74
O=C(NC(NC(=S)Nc1ccc(F)c([N+](=O)[O-])c1)C(Cl)(Cl)Cl)C(c1ccccc1)c1ccccc1 (configuration not stated)	Tgondii IFNg -81
COc1ccc(Oc2ccc(NC(=O)C3C4CC5OC(=O)C3C5C4)cc2)cc1 (configuration not stated)	none
Cc1cc(COc2ccccc2)oc1C(=O)N1CCOC(C(F)(F)F)C1 (configuration not stated)	none
Cc1ccc(S(=O)(=O)N2CCC3(CC2)NCCN=C3NCc2ccc(C(F)(F)F)cc2)c(C)c1	none
COc1ccc(-c2nnc3sc(C4COc5ccccc5O4)nn23)cc1OC (configuration not stated)	none
COc1ccc(CCC(=O)N2CCC3(CC2)Nc2cc(F)ccc2-n2cccc23)cc1	Tgondii IFNg -75
Cn1ncc(Cl)c1-c1cc(C(=O)N[C@H](CN)Cc2ccc(F)c(F)c2)oc1Cl	Tgondii IFNg -81
Cc1ccc2c(c1C)-n1cccc1C1(CCN(S(=O)(=O)c3ccc(Br)s3)CC1)N2	none
Cc1cccc(-c2ccc([C@@H]3[C@@H](CO)N4C(=O)CN(C(=O)c5ccc6c(c5)OCO6)C[C@H]34)cc2)c1	none
C[C@H](CO)N1C[C@H](C)[C@H](CN(C)Cc2ccc(Cl)c(Cl)c2)Oc2ccc(NC(=O)C3CCCCC3)cc2CC1=O	none
COc1ccccc1Nc1nc(-c2nnc(-c3cccc(C)c3)o2)nc2ccccc12	Tgondii IFNg -86
S=C(NCCc1ccccn1)NN1C2CSC1CS2	Tgondii IFNg -84
CC(=O)N1CCC(C(=O)NCc2ccccc2)(N(Cc2ccccc2F)C(=O)c2ccc(C)cc2)CC1	none
O=S(=O)(Nc1ccc(S(=O)(=O)N2CCOCC2)cc1)c1cccs1	none
CCOC(=O)c1nc(-c2ccc(Br)o2)no1	none
O=S(=O)(Cc1ccccc1)N1CC2CN(Cc3cccc(Cl)c3)CC2C1 (configuration not stated)	none
c1ccc(-n2cc(CN3CCn4cncc4C3)c(-c3ccncc3)n2)cc1	none
Cc1nc(NC(C)C)nc2c1CN(Cc1cccc(C#N)c1)CC2	none
Cn1nccc1CN1CC[C@@H]2OCCN(C(=O)c3cccnc3)[C@@H]2C1	none
CCn1cc(C(=O)N2CCN(c3ccccc3OC)C(C)(C)C2)c(C)n1	none
CCC(CO)N(Cc1ccsc1)C(=O)c1cccc(C)c1Cl (configuration not stated)	none
Cc1nc(Cn2cnc(-c3nc(C(=O)NCc4ccc(Cl)cc4)c4ccccn34)c2)cs1	none
Cc1ncc(CO)c(CO)c1O	none
CCOC(=O)c1nc(Nc2cccc(C)c2)c2ccccc2n1	none
N=C1SC(c2ccccc2)C(=O)N1c1nc2ccccc2s1 (configuration not stated)	Tgondii IFNg -82.1
COc1cccnc1C(=O)N1CCOC(c2ccc(Cl)c(Cl)c2)C1 (configuration not stated)	none
Cc1ccc(-c2nc(NC(=O)c3cc(C(C)(C)C)nn3C)sc2C)cc1Cl	Tgondii IFNg -78
CSc1sc(-c2ccn[nH]2)c(-c2ccccc2)c1C#N	Tgondii IFNg -85.1
COc1cccc(C(=O)NCCc2sc(-c3ccc(Cl)cc3)nc2C)c1	none
CS(=O)(=O)Cc1nnc2n1CCN(Cc1ccccn1)C2	none
CC(C)N=C(N)/N=C(\N)Nc1ccc(Cl)cc1	none
C[C@H]1CN([C@@H](C)CO)C(=O)c2cccc(NS(=O)(=O)c3ccc(F)cc3)c2O[C@H]1CN(C)Cc1ccc(Cl)c(Cl)c1	Tgondii IFNg -78
Cc1cc(C)n(-c2nc3ccccc3s2)n1	none
Cc1ncnc(N2CCN(C(=O)C3CC4(CCNCC4)CN3)CC2)c1C (configuration not stated)	none
O=C(O)c1ccccc1C1CCN(C(=O)Cc2c[nH]c3ccccc23)C1 (configuration not stated)	none
Cc1nccn1-c1cccc(C2CCN(C(=O)c3ccc(F)cc3)CC2)n1	none
N#Cc1cccc(NC(=O)Cn2c(=O)cc(C(=O)N3CCCC3)c3ccccc32)c1	none
CO[C@@H]1CN(C)C(=O)c2cc(NC(=O)c3cnccn3)ccc2OC[C@H](C)NC[C@@H]1C	none
COc1ccccc1C(=O)Nc1ccc2c3c(cccc13)CC2	Tgondii IFNg -102
CCC(NCCc1ccc(O)cc1)C(=O)NC1CCCCC1 (configuration not stated)	none
Cc1ccc(/C=C/C(=O)N2CCCC(c3nc(CCNC(=O)C4CC4)cs3)C2)cc1 (configuration not stated)	none
COc1ccccc1-c1nc(Cn2nnc(C(=O)Nc3cccc(Cl)c3)c2C)c(C)o1	none
Cc1ccc(Nc2nc(C(=O)Nc3ccccc3Cl)nc3ccccc23)cc1	none
COc1ccc(-c2nc(Cn3nnc(C(=O)Nc4ccc(C)cc4C)c3C)c(C)o2)c(OC)c1	none
